Results on 40 compounds are retold here after PubChem BioAssay (Tox21).

Values without a mark were called inactive. The call rests on the fitted dose curve.
On the % scale 0 is the no-effect control and ±100 the full control effect.

Chain of Androgen receptor (Homo sapiens) (P10275 whole entry, looked up): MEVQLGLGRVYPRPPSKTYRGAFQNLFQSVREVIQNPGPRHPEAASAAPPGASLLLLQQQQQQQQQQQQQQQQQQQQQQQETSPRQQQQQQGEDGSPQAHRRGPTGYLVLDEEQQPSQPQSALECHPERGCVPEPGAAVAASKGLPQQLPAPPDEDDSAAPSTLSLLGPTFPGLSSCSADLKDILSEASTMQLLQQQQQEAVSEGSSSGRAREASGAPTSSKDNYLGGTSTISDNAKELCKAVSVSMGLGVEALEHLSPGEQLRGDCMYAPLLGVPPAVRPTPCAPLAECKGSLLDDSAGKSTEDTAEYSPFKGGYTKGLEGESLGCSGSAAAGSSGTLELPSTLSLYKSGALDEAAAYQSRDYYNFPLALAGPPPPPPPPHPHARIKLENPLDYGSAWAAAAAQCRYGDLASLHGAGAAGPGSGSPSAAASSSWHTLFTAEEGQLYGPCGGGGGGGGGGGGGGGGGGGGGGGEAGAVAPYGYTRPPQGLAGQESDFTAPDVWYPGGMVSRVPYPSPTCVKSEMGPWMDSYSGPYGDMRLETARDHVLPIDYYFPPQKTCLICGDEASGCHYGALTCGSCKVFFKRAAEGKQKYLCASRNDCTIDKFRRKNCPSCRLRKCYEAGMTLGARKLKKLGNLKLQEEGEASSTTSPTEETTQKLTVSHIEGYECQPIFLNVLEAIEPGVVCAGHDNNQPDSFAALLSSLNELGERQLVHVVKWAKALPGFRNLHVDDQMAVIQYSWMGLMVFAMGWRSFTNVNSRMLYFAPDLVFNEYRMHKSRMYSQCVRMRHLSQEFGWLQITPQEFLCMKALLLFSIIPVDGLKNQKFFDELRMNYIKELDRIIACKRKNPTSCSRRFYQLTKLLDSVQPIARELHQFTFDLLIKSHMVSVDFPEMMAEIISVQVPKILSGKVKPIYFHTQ

This test has as its target Androgen receptor (Homo sapiens) (UniProt P10275). The test is described as follows: qHTS assay to identify small molecule agonists of the androgen receptor (AR) signaling pathway in the presence of an antagonist (AID 1259381). Further: nearly all actives have a fitted effect of over 15% in size. As to conditions: MDA-kb2 MMTV-luciferase, AR agonist + nilutamide, 16 h; series mostly up to 92.4 µM; activation: at the top concentration. The source says:
National Center for Advancing Translational Sciences [NCATS] NIH Chemical Genomics Center [NCGC] U.S. Environmental Protection Agency [EPA] National Institutes of Environmental Health Sciences [NIEHS] National Toxicology Program [NTP] Assay overview: Androgen receptor (AR) is an important member of nuclear receptor family. Its signaling plays a critical role in AR-dependent prostate cancer and other androgen related diseases. Considerable attention has been given in the past decades to develop methods to study and screen for the environmental chemicals that have the potential to interfere with metabolic homeostasis, reproduction, developmental and behavioral functions. Therefore AR binding assay for screening against androgen agonists and antagonists can be used to identify potential endocrine disruptors. MDA-kb2 cells (from ATCC, deposited by Wilson et al.) are human breast carcinoma cells that were stably transfected with a luciferase reporter gene under control of the MMTV promoter that contains response elements for both androgen receptor (AR) and glucocorticoid receptor (GR). This particular screening for measuring luciferase reporter gene activity using MDA-kb2 cells against Tox21 10K library compounds is a confirmation study on agonist mode screening in the presence of AR-antagonist compound (Nilutamide) at 3.0uM final concentration.
Assay Protocol Summary: MDA-kb2 cells (cells cultured without CO2) were dispensed at 3,000 cells/well in 4uL of culture medium into white wall/solid-bottom 1536-well plates (Corning Life Sciences, Corning, NY) using a Multidrop Combi (Thermo Fisher Scientific Inc., Waltham, MA) dispenser. The assay plates were incubated at 37C and 0% CO2 for 5hr. One uL of 3.0uM (final concentration) Nilutamide or assay buffer was added using two separate tips of Flying Reagent Dispenser (FRD, Aurora Discovery, San Diego, CA). Then 23nL of compounds dissolved in DMSO at 15 concentrations and positive controls were transferred to the assay plates using a Pintool station (Wako, San Diego, CA). The assay plates were incubated at 37C and 0% CO2 for 16hr. For luciferase read, 4uL/well ONE-Glo reagent (Promega Corporation, Madison, WI) was added to each well of the assay plates using FRD. After 30min incubation at room temperature, the luminescence signal was measured using a ViewLux plate reader (PerkinElmer, Shelton, CT).
For orientation: Quantitative high-throughput screening tests each substance at several concentrations.
Regarding `CC(=O)c1ccc(O)c(C(N)=O)c1`, the “activation” value is 0.17% [at 42.5 µM].

Take `CC(C)CC(O)Cc1ccccc1` (stereo not given): the “activation” value is 0.989%.

As for `C[C@@H](CN1CC(=O)NC(=O)C1)N1CC(=O)NC(=O)C1`, the “activation” value was 6.4% [at 42.5 µM].

`CC(C)C(=O)Nc1cccc(C2CN3CCSC3=N2)c1` (stereo not given): the “activation” value was 0.343% [at 42.5 µM].

As for `CC12CCCC=C1C(=O)OC2=O` (stereo not given), the “activation” value was 2.22%.

As to `N#Cc1ccccc1C#N`, the “activation” value is -0.987%.

For `CCOC(=O)[C@H](CCc1ccccc1)N[C@H]1CS[C@H](c2cccs2)CN(CC(=O)O)C1=O`, the “activation” value is 0.0519% [at 42.5 µM].

In the case of `COC(C)(C)CC(C)=O`, the “activation” value is 1%.

On to `CC1(C)C(=O)C(C)(C)C1=O`, for which the “activation” value was 0.0545%.

As for `C/C(Cl)=C/CCl`, the “activation” value was -0.698%.

Consider `O=C(O)CCCCCCCCCC(=O)O`, for which the “activation” value was 0.37%.

Turning to `CC(=O)OC1CCC(C(C)(C)C)CC1` (stereo not given), the “activation” value is -0.163%.

As for `CCCCCCCCCCCCCCCCN(C)C`, the activation was -0.033% [at 8.39 µM].

Consider `C=C(C)C(=O)OCCCC`, for which the “activation” value is 1.15%.

Turning to `CN(C)c1cc(NC(=O)CNC(C)(C)C)c(O)c2c1C[C@H]1C[C@H]3[C@H](N(C)C)C(=O)C(C(N)=O)=C(O)[C@@]3(O)C(=O)C1=C2O`, the “activation” value was 10.7% [at 42.5 µM].

Regarding `N#Cc1cc(NC(=O)C(=O)O)c(Cl)c(NC(=O)C(=O)O)c1`, the “activation” value was -0.519% [at 42.5 µM].

For the compound `C[C@@H]1CCC[C@H](C)N1CCCC(O)(c1ccccc1)c1ccccn1` (stereo not given in full), the “activation” value is -0.569% [at 42.5 µM].

On to `Clc1ccc2c(c1)Nc1ccccc1S2`, for which the “activation” value is 0.984% [at 42.5 µM].

For the compound `CC(C)(C)NCC(O)COc1cccc2c1CCC(=O)N2` (stereo not given), the “activation” value is -0.631% [at 42.5 µM].

With `C=CCN1CCc2nc(N)sc2CC1`, the “activation” value was 1.02% [at 42.5 µM].

As for `COc1cc(OC)cc(OC)c1`, the “activation” value is -1.79% [at 42.5 µM].

Take `O=C1CCCc2c(O)cccc21`: the “activation” value is 0.603% [at 42.5 µM].

Turning to `Cc1ccc2cccnc2c1`, the “activation” value was -0.116%.

`CC(CN1CC(=O)NC(=O)C1)N1CC(=O)NC(=O)C1` (stereo not given): the “activation” value was -3.37%.

Regarding `COC(=O)c1cc(Cl)c(NC(C)=O)cc1OC`, the “activation” value is 0.275% [at 42.5 µM].

Turning to `Cc1ccc(O)c(C(=O)c2ccccc2)c1`, the “activation” value is -0.533%.

For the compound `Cc1ccc(N)nc1`, the “activation” value is 0.94%.

For `CSC(=O)c1cccc2nnsc12`, the “activation” value is 0.985%.

For the compound `NNC(=O)OCc1ccccc1`, the “activation” value is 1%.

As for `CCN(CC)CC(=O)Oc1ccc(NC(C)=O)cc1`, the “activation” value is 0.194% [at 42.5 µM].

Regarding `CCCc1ncc(C(=O)O)s1`, the “activation” value was -1.45% [at 42.5 µM].

Regarding `CC(=O)O[C@@H]1CC2C3CCc4cc(OC(=O)c5ccccc5)ccc4C3CCC2(C)[C@H]1OC(C)=O` (stereo not given in full), the “activation” value is 0.905% [at 42.5 µM].

Take `CCCC(=O)C(CC)Sc1ccoc1C` (stereo not given): the “activation” value is 1.29%.

Take `CC(=O)/C=C/C=C1/C2CCC(C2)C1(C)C` (stereo not given): the “activation” value was 0.146% [at 42.5 µM].

Regarding `Cc1cc(=O)oc2cc(O[C@@H]3SC[C@@H](O)[C@H](O)[C@H]3O)ccc12`, the “activation” value is 2.1% [at 42.5 µM].

With `Nc1cc(S(=O)(=O)O)ccc1O`, the “activation” value is 0.187%.

With `COCc1nnc(-c2ccc[n+]([O-])c2)n1-c1c(Cl)c(Cl)cc2[nH]c(=O)c(=O)[nH]c12`, the “activation” value is 0.714%.

In the case of `CCc1ncc(C)[nH]1`, the “activation” value was 0.798%.

For the compound `O=C[C@@H](O)[C@H](O)[C@H](O)CO`, the “activation” value was 0.595%.

`CC(O)C(CO)C(C)O` (stereo not given): the “activation” value was -0.485%.
